The panel holds about 79,000 compounds, 15% with a hit somewhere; the sample as a whole holds those more often. A number with no mark means an inactive call. The source made the active and inactive calls. No stated cut-off is given here; in the data, active means growth inhibition above about 70%; inactive means the rest.
Columns and labels:
[1] = NCI Yeast Anticancer Drug Screen. Data for the rad52 strain (AID 147);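 further: 0% = growth of vehicle-treated control cultures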; conditions: S. cerevisiae rad52 mutant growth inhibition, hits give high values
Procedure, shortened: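 Measured: yeast growth inhibition. System: strain with a defined DNA damage repair alteration. Reference: vehicle-treated control cultures.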

[2] = NCI Yeast Anticancer Drug Screen. Data for the wt1 strain (AID 149);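 further: 0% = growth of vehicle-treated wt1 cultures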; conditions: S. cerevisiae wt1 strain (SPY 50644) growth inhibition, hits give high values
Procedure, shortened: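 Measured: growth of wt1 yeast under compound versus vehicle treatment, reported as inhibition.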

[3] = NCI Yeast Anticancer Drug Screen. Data for the rad50EPP+ strain (AID 151);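 further: 0% = growth of vehicle-treated control cultures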; conditions: S. cerevisiae rad50 mutant strain, hits give high values
Procedure, shortened: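 One strain with a rad50 alteration (rad50EPP+) was compound-treated, its growth then compared to that of vehicle controls.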

[4] = NCI Yeast Anticancer Drug Screen. Data for the mgt1 strain (AID 153); conditions: S. cerevisiae mgt1 mutant growth inhibition, hits give high values
Procedure, shortened: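 After exposure of the mgt1 yeast mutant to compound, growth was measured and reported as inhibition compared with vehicle controls.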

[5] = NCI Yeast Anticancer Drug Screen. Data for the rad50 strain (AID 155);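 further: 0% = growth of vehicle-only cultures of the same strain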; conditions: S. cerevisiae rad50 strain growth inhibition, hits give high values
Procedure, shortened: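 Growth of the mutant yeast was measured after compound exposure and referenced to vehicle-treated cultures.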

[6] = NCI Yeast Anticancer Drug Screen. Data for the mec2-1 strain (AID 157); conditions: S. cerevisiae mec2-1 strain, hits give high values
Procedure, shortened: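 Test agents were screened against the mec2-1 yeast strain, with defined DNA repair or cell cycle alteration. Growth was scored as inhibition against vehicle-only controls.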

[7] = NCI Yeast Anticancer Drug Screen. Data for the rad14 strain (AID 159);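 further: 0% = growth of vehicle-treated control cultures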; conditions: S. cerevisiae rad14 strain growth inhibition, hits give high values
Procedure, shortened: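 Here, inhibition of yeast growth was measured after compound exposure, using a strain with a genetic defect in DNA damage repair and vehicle-treated cultures as the reference.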

[8] = NCI Yeast Anticancer Drug Screen. Data for the CLN2oe strain (AID 163);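 further: 0% = growth of vehicle-only control cultures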; conditions: S. cerevisiae CLN2oe strain, hits give high values
Procedure, shortened: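 Here, growth inhibition in a cell-cycle-altered yeast strain after compound exposure was quantified against vehicle control growth.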

[9] = NCI Yeast Anticancer Drug Screen. Data for the cln2 rad14 strain (AID 165);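 further: 0% = growth equal to vehicle treated cultures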; conditions: S. cerevisiae cln2 rad14 strain, hits give high values
Procedure, shortened: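 Growth of compound-exposed yeast (cln2 rad14 genotype) measured and expressed as inhibition relative to vehicle.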

[10] = NCI Yeast Anticancer Drug Screen. Data for the bub3 strain (AID 167); conditions: S. cerevisiae bub3 mutant strain, hits give high values
Procedure, shortened: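 Whole-cell yeast assay. The mutant strain was incubated with compounds, and growth inhibition was determined by comparison with vehicle-treated cells.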

[11] = NCI Yeast Anticancer Drug Screen. Data for the wt2 strain (AID 169);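 further: 0% = growth of vehicle-treated yeast cultures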; conditions: S. cerevisiae wt2 strain growth inhibition, hits give high values
Procedure, shortened: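 Genetically defined yeast strains from a DNA-repair/cell-cycle panel were used. Compound-exposed yeast growth was measured, and the inhibition was calculated relative to vehicle treatment.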

[12] = NCI Yeast Anticancer Drug Screen. Data for the mlh1 strain (AID 171);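 further: 0% = growth of vehicle-treated control cultures of the same strain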; conditions: S. cerevisiae mlh1 strain growth inhibition, hits give high values
Procedure, shortened: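 Here the genetically defined yeast mutant is grown with each compound, and the extent to which its growth falls below that of vehicle-exposed cells is reported.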

[13] = NCI Yeast Anticancer Drug Screen. Data for the mlh1 rad18 strain (AID 175); conditions: S. cerevisiae mlh1 rad18 strain growth inhibition, hits give high values
Procedure, shortened: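 In this whole-cell yeast screen, a strain with altered DNA damage repair is challenged with compound, and its growth is measured against matched vehicle-treated controls.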

[14] = NCI Yeast Anticancer Drug Screen. Data for the rad18 strain (AID 177); conditions: S. cerevisiae rad18 mutant growth inhibition, hits give high values
Procedure, shortened: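 Screen uses a yeast strain with a defined lesion in DNA damage repair; compound effect is read as loss of growth compared to untreated vehicle cultures.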

[15] = NCI Yeast Anticancer Drug Screen. Data for the sgs1 mgt1 strain (AID 161);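 further: 0% = growth of cultures given vehicle only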; conditions: S. cerevisiae sgs1 mgt1 strain, hits give high values
Procedure, shortened: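 Inhibition of yeast growth, normalised to vehicle-treated controls, is reported for a strain bearing genetic alterations in DNA damage repair.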

[16] = NCI Yeast Anticancer Drug Screen. Data for the sgs1 strain (AID 173);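 further: 0% = growth of vehicle-only control cultures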; conditions: S. cerevisiae sgs1 mutant, hits give high values
Procedure, shortened: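 Relative growth inhibition, referenced to vehicle, was determined in a yeast strain with a defined alteration affecting DNA damage repair or cell cycle control after compound exposure.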

[17] = at 5.0 µM (retest, dose inferred, filed as 0.5)
[18] = at 50.0 µM (retest, dose inferred, filed as 5.0)

SMILES: Cc1cc(OCc2nc(N)nc(N)c2-c2ccc(Cl)c(Cl)c2)ccc1[N+](=O)[O-]
- growth inhibition ([1]; at 1.2 µM): 0%
- growth inhibition ([1]; at 3.7 µM): 1%
- growth inhibition ([1]; at 11.0 µM): 0%
- growth inhibition ([1]; at 33.0 µM): -1%
- growth inhibition ([1]; at 100.0 µM): -2%
- growth inhibition ([2]; at 1.2 µM): 1%
- growth inhibition ([2]; at 3.7 µM): 1%
- growth inhibition ([2]; at 11.0 µM): 3%
- growth inhibition ([2]; at 33.0 µM): 3%
- growth inhibition ([2]; at 100.0 µM): 4%
- growth inhibition ([3]; at 1.2 µM): -1%
- growth inhibition ([3]; at 3.7 µM): -3%
- growth inhibition ([3]; at 11.0 µM): -1%
- growth inhibition ([3]; at 33.0 µM): -1%
- growth inhibition ([3]; at 100.0 µM): -1%
- growth inhibition ([4]; at 1.2 µM): 2%
- growth inhibition ([4]; at 3.7 µM): 5%
- growth inhibition ([4]; at 11.0 µM): 2%
- growth inhibition ([4]; at 33.0 µM): 1%
- growth inhibition ([4]; at 100.0 µM): 10%
- growth inhibition ([5]; at 1.2 µM): 0%
- growth inhibition ([5]; at 3.7 µM): 6%
- growth inhibition [5, 17]: 51%
- growth inhibition ([5]; at 11.0 µM): -3%
- growth inhibition ([5]; at 33.0 µM): 2%
- growth inhibition [5, 18]: 84% (active)
- growth inhibition ([5]; at 50.0 µM): 98.7% (active)
- growth inhibition ([5]; at 100.0 µM): 2%
- growth inhibition ([6]; at 1.2 µM): 2%
- growth inhibition ([6]; at 3.7 µM): 3%
- growth inhibition [6, 17]: 48%
- growth inhibition ([6]; at 11.0 µM): 0%
- growth inhibition ([6]; at 33.0 µM): 3%
- growth inhibition [6, 18]: 87% (active)
- growth inhibition ([6]; at 50.0 µM): 95.8% (active)
- growth inhibition ([6]; at 100.0 µM): -10%
- growth inhibition ([7]; at 1.2 µM): -1%
- growth inhibition ([7]; at 3.7 µM): 8%
- growth inhibition ([7]; at 11.0 µM): 3%
- growth inhibition ([7]; at 33.0 µM): 3%
- growth inhibition ([7]; at 100.0 µM): 3%
- growth inhibition ([8]; at 1.2 µM): 0%
- growth inhibition ([8]; at 3.7 µM): 2%
- growth inhibition ([8]; at 11.0 µM): 0%
- growth inhibition ([8]; at 33.0 µM): 4%
- growth inhibition ([8]; at 100.0 µM): 6%
- growth inhibition [9, 17]: -1%
- growth inhibition [9, 18]: 30%
- growth inhibition ([9]; at 50.0 µM): 95% (active)
- growth inhibition ([10]; at 1.2 µM): 0%
- growth inhibition ([10]; at 3.7 µM): -1%
- growth inhibition [10, 17]: -9%
- growth inhibition ([10]; at 11.0 µM): 0%
- growth inhibition ([10]; at 33.0 µM): -2%
- growth inhibition [10, 18]: 53%
- growth inhibition ([10]; at 50.0 µM): 79.9% (active)
- growth inhibition ([10]; at 100.0 µM): 20%
- growth inhibition ([11]; at 1.2 µM): 2%
- growth inhibition ([11]; at 3.7 µM): 4%
- growth inhibition ([11]; at 11.0 µM): 4%
- growth inhibition ([11]; at 33.0 µM): 4%
- growth inhibition ([11]; at 100.0 µM): 5%
- growth inhibition ([12]; at 1.2 µM): 0%
- growth inhibition ([12]; at 3.7 µM): 0%
- growth inhibition ([12]; at 11.0 µM): 0%
- growth inhibition ([12]; at 33.0 µM): -1%
- growth inhibition ([12]; at 100.0 µM): 13%
- growth inhibition [13, 17]: 26%
- growth inhibition [13, 18]: 85% (active)
- growth inhibition ([13]; at 50.0 µM): 98.5% (active)
- growth inhibition ([14]; at 1.2 µM): -3%
- growth inhibition ([14]; at 3.7 µM): -4%
- growth inhibition ([14]; at 11.0 µM): -8%
- growth inhibition ([14]; at 33.0 µM): -15%
- growth inhibition ([14]; at 100.0 µM): -23%

SMILES: CCN(CC)C(=S)SC(=S)N(CC)CC
- growth inhibition ([1]; at 1.2 µM): -33%
- growth inhibition ([1]; at 3.7 µM): -17%
- growth inhibition ([1]; at 11.0 µM): 27%
- growth inhibition ([1]; at 33.0 µM): 96% (active)
- growth inhibition ([1]; at 100.0 µM): 98% (active)
- growth inhibition ([2]; at 1.2 µM): -25%
- growth inhibition ([2]; at 3.7 µM): -16%
- growth inhibition ([2]; at 11.0 µM): 28%
- growth inhibition ([2]; at 33.0 µM): 92% (active)
- growth inhibition ([2]; at 100.0 µM): 99% (active)
- growth inhibition ([3]; at 1.2 µM): -1%
- growth inhibition ([3]; at 3.7 µM): 7%
- growth inhibition ([3]; at 11.0 µM): 37%
- growth inhibition ([3]; at 33.0 µM): 91% (active)
- growth inhibition ([3]; at 100.0 µM): 99% (active)
- growth inhibition ([4]; at 1.2 µM): -42%
- growth inhibition ([4]; at 3.7 µM): -43%
- growth inhibition ([4]; at 11.0 µM): 16%
- growth inhibition ([4]; at 33.0 µM): 95% (active)
- growth inhibition ([4]; at 100.0 µM): 98% (active)
- growth inhibition ([5]; at 1.2 µM): -15%
- growth inhibition ([5]; at 3.7 µM): 15%
- growth inhibition [5, 17]: 10%
- growth inhibition ([5]; at 11.0 µM): 29%
- growth inhibition ([5]; at 33.0 µM): 79% (active)
- growth inhibition [5, 18]: 46%
- growth inhibition ([5]; at 50.0 µM): 90% (active)
- growth inhibition ([5]; at 100.0 µM): 97% (active)
- growth inhibition ([6]; at 1.2 µM): -34%
- growth inhibition ([6]; at 3.7 µM): -10%
- growth inhibition [6, 17]: 6%
- growth inhibition ([6]; at 11.0 µM): 32%
- growth inhibition ([6]; at 33.0 µM): 97% (active)
- growth inhibition [6, 18]: 48%
- growth inhibition ([6]; at 50.0 µM): 93.7% (active)
- growth inhibition ([6]; at 100.0 µM): 97% (active)
- growth inhibition [15, 17]: -9%
- growth inhibition [15, 18]: 87% (active)
- growth inhibition ([15]; at 50.0 µM): 92.8% (active)
- growth inhibition ([8]; at 1.2 µM): 0%
- growth inhibition ([8]; at 3.7 µM): -8%
- growth inhibition ([8]; at 11.0 µM): 18%
- growth inhibition ([8]; at 33.0 µM): 63%
- growth inhibition ([8]; at 100.0 µM): 98% (active)
- growth inhibition [9, 17]: -15%
- growth inhibition [9, 18]: 18%
- growth inhibition ([9]; at 50.0 µM): 40.2%
- growth inhibition ([10]; at 1.2 µM): -25%
- growth inhibition ([10]; at 3.7 µM): -21%
- growth inhibition [10, 17]: 0%
- growth inhibition ([10]; at 11.0 µM): -22%
- growth inhibition ([10]; at 33.0 µM): 27%
- growth inhibition [10, 18]: 58%
- growth inhibition ([10]; at 50.0 µM): 91.4% (active)
- growth inhibition ([10]; at 100.0 µM): 97% (active)
- growth inhibition ([11]; at 1.2 µM): -21%
- growth inhibition ([11]; at 3.7 µM): 32%
- growth inhibition ([11]; at 11.0 µM): 60%
- growth inhibition ([11]; at 33.0 µM): 98% (active)
- growth inhibition ([11]; at 100.0 µM): 99% (active)
- growth inhibition ([12]; at 1.2 µM): -38%
- growth inhibition ([12]; at 3.7 µM): -48%
- growth inhibition ([12]; at 11.0 µM): -6%
- growth inhibition ([12]; at 33.0 µM): 88% (active)
- growth inhibition ([12]; at 100.0 µM): 98% (active)
- growth inhibition ([16]; at 1.2 µM): -43%
- growth inhibition ([16]; at 3.7 µM): -18%
- growth inhibition ([16]; at 11.0 µM): 44%
- growth inhibition ([16]; at 33.0 µM): 90% (active)
- growth inhibition ([16]; at 100.0 µM): 98% (active)
- growth inhibition [13, 17]: 14%
- growth inhibition [13, 18]: 73% (active)
- growth inhibition ([13]; at 50.0 µM): 92% (active)
- growth inhibition ([14]; at 1.2 µM): -26%
- growth inhibition ([14]; at 3.7 µM): 6%
- growth inhibition ([14]; at 11.0 µM): 53%
- growth inhibition ([14]; at 33.0 µM): 95% (active)
- growth inhibition ([14]; at 100.0 µM): 98% (active)
